Our source for the composite z-score values is PubChem BioAssay.

The structures appear in SMILES notation.

The assay is described as follows: small molecules captured by biotinylated probe aFGF2 – biochemical, small-molecule microarray, fluorescence 635/667, stem cell growth factor project, primary screen (AID 1067).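 Also: measures binding of biotinylated aFGF2 protein to printed compounds on slides; z-score merges feature fluorescence and signal-to-noise across triplicate slides.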 To be noted: higher = more signal.
Compound `Cc1ccc(S[C@]2(C(=O)O)CC(=O)N(Cc3cc(C(F)(F)F)cc(C(F)(F)F)c3)[C@@H]2c2ccc(CO)cc2)cc1` showed a composite z-score of -0.175.
As for `CCOC(=O)[C@H]1[C@@H]2C(=O)N3CCC[C@H]3[C@H](O[Si](C(C)C)(C(C)C)C(C)C)[C@H]2C=C2CCN(S(=O)(=O)c3ccc(C)cc3)C[C@H]21`, the figure is -0.118.
The compound `CO[C@H]1O[C@H](CO)[C@@H](OC(=O)Nc2ccccc2-c2ccccc2)[C@H](OC(=O)Nc2ccc3c(c2)OCO3)[C@H]1OC(=O)Nc1ccc2c(c1)OCO2` had a composite z-score of 0.0555.
As to `COc1ccccc1CN1C(=O)c2ccccc2[C@@]2(Cc3ccccc3N(CC(F)(F)F)C2=O)[C@@H]1c1ccc(CO)cc1`, the composite z-score was -0.226.
As to `CN(C)C(=O)[C@@]1(Cc2ccccc2CN=[N+]=[N-])N=C(c2ccc(OCCCO)cc2)O[C@H]1c1ccccc1CN=[N+]=[N-]`, the composite z-score was found to be 0.222.
`COc1ccc(CCN2C(=O)[C@@]3(Cc4ccccc42)c2ccccc2C(=O)N(Cc2ccccc2OC)[C@H]3c2ccc(CO)cc2)cc1` gave a composite z-score of 0.0252.
`O=C1C2C=CC(C(O)c3ccc(Br)cc3)N(Nc3ccccc3F)C2C(=O)N1c1ccccc1` (centres undefined) came in with a composite z-score of 0.0181.
With `C=CCC(OC(C)=O)[C@@H]1[C@@H](N(Cc2cccc3ccccc23)C(=O)Cc2ccc(OC)cc2)c2cc(OCCCO)ccc2N1C(=O)c1ccc2ccccc2n1` (some centres undefined), the composite z-score was determined as 0.0437.
The compound `COC(=O)C(CC#Cc1ccc2c(c1)[C@]1(C(=O)N2)[C@H](c2ccccc2OCCO)N2[C@H](c3ccccc3)[C@H](c3ccccc3)OC(=O)[C@H]2[C@@H]1C(=O)NC[C@H](O)c1ccccc1)C(=O)OC` yielded a composite z-score of -0.0307.
